What all share (experiment): NCI-60 one-dose screen, 48 h (100 = growth as untreated, 0 = no growth, -100 = all killed)
Common to all, as to conditions: 10 µM

Assay [1] has as its system NCI-H23 lung.
The subject of assay [2] is NCI-H226 lung.
For assay [3], the system named is HOP-62 NSCLC.
The subject of assay [4] is NCI-H460 lung.
Assay [5] relates to HOP-92 NSCLC.
Assay [6] deals with NCI-H522 lung.
Assay [7] deals with A549/ATCC NSCLC.
Assay [8] has as its system 786-0 renal.
For assay [9], the system named is COLO 205 colon.
Assay [10] deals with DU-145 prostate.
Assay [11] deals with K-562 leukemia.
For assay [12], the system named is MALME-3M melanoma.
In assay [13] the test system is MDA-MB-231 breast.
Assay [14] has as its system RXF 393 renal.
Assay [15] has as its system SF-268 CNS.
Assay [16] relates to SF-295 CNS.
Assay [17] concerns SF-539 CNS.
The subject of assay [18] is UACC-257 melanoma.
For assay [19], the system named is M14 melanoma.

This is part of a sample that, as a whole, favours compounds with a hit. Of some 83,000 tested, about 20% had one in any assay.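 Testing used 96-well plates and a 48-hour single-concentration exposure. Example: -40 means 40% of the starting cells died.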 Unmarked numbers belong to inactive results. Calls of active or inactive are those of the source. The calls were made as follows: active = growth percent below 10; inactive = the rest.

With `COc1cc2c(cc1NC(=O)C(F)(F)F)-c1ccc(NC(=O)C(F)(F)F)cc1C2`, the growth was 86.9% in assay [1]; 47.9% in assay [2]; 45.4% in assay [3]; 97.8% in assay [4]; 90.3% in [5]; 99.2% in assay [6]. The growth in assay [7] is 92.2%; in assay [8] it was 98.6%; in [9], 112%; in [10] it was 93.4%; in assay [11], 100%; in assay [12] it was 83.7%. For the same compound, the growth in assay [13] was 91.1%; in [14], 35.7%; in assay [15] it was 90.1%; in assay [16] it was 83.4%; in assay [17], 80.6%; in [18], 109%. The growth in assay [19] is 113%.
Consider `CCn1c(SCc2ccc(C)cc2)nnc1-c1nn(-c2ccc(Cl)cc2Cl)c(-c2ccc(Cl)cc2)c1C`, for which the growth in assay [1] is 3.53% (active); in assay [2], 11.6%; in assay [3], 9.33% (active); in assay [4], 8.69% (active); in assay [5] it was -17.2% (active); in [6] it was -17.4% (active). The growth was 9.87% (active) in assay [7]; 12.2% in assay [8]; -34.3% (active) in [9]; 23.4% in assay [10]; 8.88% (active) in assay [11]; 7.8% (active) in assay [12]. For the same compound, the growth in assay [13] is 5.05% (active); in assay [14], 8.71% (active); in assay [15], 22.8%; in assay [16] it was 9.65% (active); in assay [17], 19.8%; in [19], 12.3%.
For the compound `C#CCOc1c(OC)cc(C(=O)/C(C)=C/c2cccc(N=[N+]=[N-])c2)cc1OC`, the growth in [1] is 36.4%; in [2] it was 68.9%; in assay [3], 36%; in assay [4] it was 16.7%; in assay [5], 63.1%; in assay [6], -48.6% (active). Besides, the growth in assay [7] was 18.8%; in [8] it was 23.7%; in assay [9], -31.8% (active); in [10], 11.7%; in assay [11], 14.4%; in [12], 54.7%. Further, the growth in assay [13] was 30.5%; in [14], -8.56% (active); in [15] it was 42.6%; in assay [16], 8.17% (active); in [17], -12.5% (active); in assay [19], 5.53% (active).
On to `Cc1noc(C)c1CSc1ccccc1C(=O)N1CCN(c2cccc(C(F)(F)F)c2)CC1`, for which the growth was 67.9% in [1]; 75.6% in assay [2]; 91.5% in assay [3]; 84.2% in assay [4]; 68.1% in assay [5]; 62% in [6]. The growth was 73.7% in assay [7]; 87.5% in assay [8]; 74.2% in assay [9]; 95.7% in [10]; 52.8% in assay [11]; 84.5% in assay [12]. Moreover, the growth in [13] is 65.7%; in [14], 99.8%; in assay [15] it was 95.3%; in assay [16], 75.2%; in [17] it was 87.4%; in assay [19] it was 71.6%.
In the case of `C[C@@H](C[C@H](CCO)c1ccccc1)c1ccc2ccccc2c1`, the growth is -65.1% (active) in assay [1]; -65.7% (active) in [2]; -55% (active) in [3]; -48.5% (active) in assay [4]; -95.6% (active) in assay [5]; -53.9% (active) in assay [6]. For the same compound, the growth in assay [7] was -81.4% (active); in assay [8], -90.6% (active); in assay [9], -86.9% (active); in [10], -40.9% (active); in assay [11], -35.2% (active); in assay [12], -87.6% (active). The growth in assay [13] is -73.6% (active); in [14], -87.4% (active); in [15], -70.4% (active); in assay [16], -89.2% (active); in assay [17], -82.7% (active); in assay [19], -84.2% (active).
Take `COc1cc(C(=O)/C=C/c2c[nH]c3ccccc23)cc(OC)c1OC`: the growth in [1] was 16.1%; in assay [2], 55.6%; in assay [3] it was 41.1%; in assay [4], 8.04% (active); in assay [5] it was 39.2%; in assay [6] it was -27% (active). Moreover, the growth in assay [7] was 17.7%; in assay [8], 12.2%; in [9], -65.1% (active); in [10], 5.54% (active); in assay [11] it was 11.3%; in assay [12], 52.5%. For the same compound, the growth in assay [13] was 13%; in assay [14], 43%; in assay [15], 20.3%; in assay [16] it was 16.9%; in [17] it was -1.84% (active); in assay [19] it was 8.91% (active).
Consider `COc1ccc(/C=C/c2nnc(/C=C/c3ccc(OC)c(OC)c3)o2)cc1OC`, for which the growth is 25.4% in assay [1]; 63.5% in assay [2]; 35.3% in assay [3]; 15.6% in [4]; 20.4% in assay [5]; 9.91% (active) in assay [6]. Also, the growth is 32% in assay [7]; 12.8% in assay [8]; 22% in assay [9]; 49.2% in [10]; 14.8% in assay [11]; 57.1% in assay [12]. For the same compound, the growth in [13] was 17.8%; in assay [14], 27.4%; in assay [15] it was 41.9%; in assay [16], 12.5%; in [17], -11.8% (active); in [19] it was 5.44% (active).

The values above are taken from PubChem BioAssay (NCI).
